The whole screen tested about 96,000 compounds, of which about 100 (0.1%) were called active.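 The calls were made as follows: active = activation at 2 µM above a set limit, the mean plus 5 SD (cut at about 37% in these data); inactive = the rest.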 What follows is part of a selection rich in actives, with near analogues and random picks from the rest.
Biological target: Tyrosine-protein phosphatase non-receptor type 22 (Homo sapiens) (UniProt Q9Y2R2)
Experiment: enhancers of human PTPN22 catalytic activity – biochemical, DiFMUP fluorescence, 2 µM, primary screen (AID 697)
Conditions: recombinant LYP, at 2 µM, stronger effect = higher value, 0 = plate median, 100 = signal doubled

Sequence of Tyrosine-protein phosphatase non-receptor type 22 (Homo sapiens) (Q9Y2R2 whole entry, looked up): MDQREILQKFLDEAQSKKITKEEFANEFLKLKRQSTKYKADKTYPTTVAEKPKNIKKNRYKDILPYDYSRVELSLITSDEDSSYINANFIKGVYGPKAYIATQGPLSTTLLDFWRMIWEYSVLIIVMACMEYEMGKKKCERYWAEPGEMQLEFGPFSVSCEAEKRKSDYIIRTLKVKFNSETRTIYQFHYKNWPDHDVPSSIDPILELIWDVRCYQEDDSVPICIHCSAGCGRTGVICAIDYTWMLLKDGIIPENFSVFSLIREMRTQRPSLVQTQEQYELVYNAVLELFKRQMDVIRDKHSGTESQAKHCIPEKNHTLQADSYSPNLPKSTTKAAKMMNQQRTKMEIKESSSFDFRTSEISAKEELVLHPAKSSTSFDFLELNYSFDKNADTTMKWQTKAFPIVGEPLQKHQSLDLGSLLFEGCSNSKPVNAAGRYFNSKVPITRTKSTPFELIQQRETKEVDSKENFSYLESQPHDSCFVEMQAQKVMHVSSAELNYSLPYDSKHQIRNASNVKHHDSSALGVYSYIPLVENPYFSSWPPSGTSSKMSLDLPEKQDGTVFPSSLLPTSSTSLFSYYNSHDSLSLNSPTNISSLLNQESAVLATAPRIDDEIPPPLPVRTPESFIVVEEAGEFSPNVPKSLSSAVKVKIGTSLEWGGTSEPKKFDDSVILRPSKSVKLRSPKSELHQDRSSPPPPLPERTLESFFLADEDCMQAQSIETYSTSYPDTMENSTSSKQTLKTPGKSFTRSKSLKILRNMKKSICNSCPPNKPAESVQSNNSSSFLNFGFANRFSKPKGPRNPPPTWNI

Structure (SMILES)	activation
CCOC(=O)N1CCC(N(CCOC)C(=O)Nc2ccc(C)c(C)c2)CC1	-11.9% (inactive)
COc1ccc(N(CC(=O)NC2CCCCC2)C(=O)CNC(=O)c2ccco2)c(OC)c1	9.4% (inactive)
c1ccc(-c2nccc(-c3ccc(-n4cnc5ccccc54)cc3)n2)nc1	-36.4% (inactive)
COC(=O)c1cccc(N(C(=O)c2ccco2)C(C(=O)NC2CCCC2)c2ccco2)c1 (stereo unspecified)	6.5% (inactive)
Cc1cc(C)n2nc(C(=O)NC(C)(C)C)nc2n1	3.4% (inactive)
CCOC(=O)C1CSC(CC(=O)Nc2ccc(OCC)cc2)C(=O)N1 (stereo unspecified)	4.7% (inactive)
O=C(/C=C/c1ccc(Cl)cc1Cl)c1cccnc1	2.2% (inactive)
CCn1c(C)nc2c1C(=O)c1ccccc1C2=O	-0.9% (inactive)
O=C(COc1ccc(S(=O)(=O)NCc2ccccc2)cc1)N1CCOCC1	2.4% (inactive)
COc1ccc(N(CC(=O)N/N=C/c2cccc3c2OCCO3)S(=O)(=O)c2ccc(NC(C)=O)cc2)cc1	7.5% (inactive)
Cc1nn(Cc2ccc(F)cc2)c(C)c1NC(=O)c1noc2c1CCc1ccccc1-2	7.1% (inactive)
COC(=O)[C@@H](NC(=O)Nc1cc(Cl)ccc1C)C(C)C	8.5% (inactive)
CS(=O)(=O)N(Cc1ccc(Cl)cc1)c1ccc(C(=O)NCCSCc2ccco2)cc1	10.1% (inactive)
COc1cc(N2CCCC2)c(OC)cc1/C=C(/C#N)c1cccc(Br)c1	-2.3% (inactive)
COc1ccc(NS(=O)(=O)c2ccc(NC(=S)NC(=O)CC(C)C)cc2)cc1	4.5% (inactive)
CCOC1CS(=O)(=O)CC1OCC (stereo unspecified)	6.4% (inactive)
COCc1cc(C)nc2sc3c(=O)n(-c4cccc5ccccc45)nnc3c12	-7.5% (inactive)
Cn1c(CO)cnc1SCc1ccccc1	5.8% (inactive)
Cc1ccc(C(=O)N/C(=C/C=C/c2ccccc2)C(=O)NCc2ccco2)cc1	-2.3% (inactive)
Cc1noc(C)c1C(=O)N1CCOCC1	33% (inactive)
Cc1cccc(NC(=O)c2ccc(OCC(=O)NCc3ccccc3)cc2)c1C	6% (inactive)
Cc1ccc(C2=CSC3=NS(=O)(=O)CCN23)cc1C	-4.4% (inactive)
c1ccc(-c2nc(NCc3ccco3)c3ccccc3n2)cc1	8% (inactive)
CC(=O)N/C(=C/c1ccc(Cl)cc1)C(=O)NCCc1c[nH]c2ccccc12	-3% (inactive)

Structure (SMILES)	activation
CCC(C)NC(=O)c1ccccc1NC(=O)c1ccccc1N(C)S(C)(=O)=O (stereo unspecified)	0.7% (inactive)
Cc1nn(Cc2ccccc2)c2c1C(c1ccccc1)C(C#N)=C(N)O2 (stereo unspecified)	-7.2% (inactive)
COC(=O)c1cccc(-n2[nH]nnc2=S)c1	-1.7% (inactive)
CCCc1nc2oc3c(OCC)ncnc3c2c2c1COC(C)(C)C2	-1.3% (inactive)
COc1ccccc1C(=O)N1CC2(C)CC1CC(C)(C)C2 (stereo unspecified)	-6% (inactive)
CC(=O)c1cc2c(cc1NC(=O)CN1CCCCCC1)OCO2	-5.9% (inactive)
O=C(Nc1ccc2c(c1)CCC2)c1cccc(S(=O)(=O)N2CCN(c3ccc(F)cc3)CC2)c1	-11.2% (inactive)
Cc1ccc(N2C(=O)CC(Sc3ncn[nH]3)C2=O)cc1 (stereo unspecified)	-8.7% (inactive)
CC1(C)Cc2cccc(OCC(N)=O)c2O1	-3.7% (inactive)
CCCc1nc2ccccc2c(C(=O)OCC(=O)c2ccc3c(c2)NC(=O)CO3)c1CC	3.9% (inactive)
O=C1CC(C(F)(F)C(F)(F)C(F)(F)C(F)(F)F)=Nc2ccccc2N1	1.9% (inactive)
O=C(Nc1ccccc1)OCc1cn(-c2ccc(Cl)cc2)nn1	-1.5% (inactive)
CCOC(=O)CNC(=O)CSc1nc2cccnc2n1CC	-4.9% (inactive)
CC(=O)NC1=NN(C(C)=O)C(C)(c2ccc(Cl)s2)S1 (stereo unspecified)	5.6% (inactive)
CCCCNS(=O)(=O)c1ccc(S(=O)(=O)n2cnc3ccccc32)cc1	-10.5% (inactive)
CC(C)CNC(=O)CC(c1ccccc1)c1c(O)ccc2ccccc12 (stereo unspecified)	-3.2% (inactive)
O=C(NC1CCCC1)C(c1ccccn1)N(C(=O)c1csnn1)C1CCCC1 (stereo unspecified)	-2.6% (inactive)
C/C(=N\NC(=O)c1ccc(C)cc1)C1C(=O)c2ccccc2C1=O	-6.7% (inactive)
CCn1c(/C=C/c2ccc([N+](=O)[O-])o2)nc2ccccc2c1=O	-10.9% (inactive)
CC(C)(CCl)C(=O)Nc1ccc(Sc2ccc(F)cc2)cc1	1.3% (inactive)
COC(=O)CSc1nc(C)c2ccc(OC)cc2n1	-3.9% (inactive)
Cc1ccccc1OCc1nnc(SCC(=O)N2c3ccccc3Sc3ccc(Cl)cc32)o1	4.7% (inactive)
CCOC(=O)N1CCN(Cc2nc(N)nc(Nc3ccc(C)cc3)n2)CC1	7.7% (inactive)
COc1cc2c(cc1OC)C(C(C)C)=NC(C)(C)C2	12.3% (inactive)

Structure (SMILES)	activation
Clc1ccc(-n2nnnc2-c2cnc(-c3ccccn3)nc2-c2cccs2)cc1	3.1% (inactive)
COc1ccc(C(=O)Cc2cnn(-c3ccccc3)c2)c(O)c1	-3% (inactive)
C/C(=N/NC(=O)c1ccc(NC(=O)c2ccc(F)cc2)cc1)c1ccccc1	-1.9% (inactive)
CCOC(=O)c1cnc(SCc2nc(N)nc(Nc3ccc(OC)cc3)n2)nc1N	0.5% (inactive)
COc1ccc(CNc2ccc3c(c2)CCC3)cc1OC	-10.3% (inactive)
Cc1onc(-c2ccccc2Cl)c1C(=O)OCC(=O)c1ccccc1	13.5% (inactive)
CCOC(=O)Cn1c(-c2cccnc2Cl)nc2ccccc21	15.2% (inactive)
FC(F)(F)c1nc2ccccc2nc1N/N=C/c1ccc(Cl)cc1	5.5% (inactive)
CC1=NN(/C(=N\c2nnc(C)s2)Nc2ccccc2)[C@H](c2ccc(C)cc2)S1	-6.4% (inactive)
COC(=O)c1ccccc1NC(=O)Cc1ccccc1OC	-0.7% (inactive)
N#CCCn1ncc2ccccc21	44.2% (active)
Cc1ccc(S(=O)(=O)/N=C(\CN2CCOCC2)N2CCOCC2)cc1	-1.4% (inactive)
CC1=CC(C)(C)NC(=S)N1c1ccccc1	-7.5% (inactive)
CCOc1c2ccc(C(=O)NCc3ccc(OC(F)(F)F)cc3)cc2nn1C	10% (inactive)
O=C(CN1C(=O)NC(Cc2ccccc2)(Cc2ccccc2)C1=O)NCC1CCCCC1	0.3% (inactive)
CC(C)(C)NC(=O)Cn1c(SCC(=O)Nc2nccs2)nc2ccccc21	8% (inactive)
O=C(COc1ccc2c(C(F)(F)F)cc(=O)oc2c1)Nc1ccc2c(c1)OCCO2	-12.8% (inactive)
Cc1cc(-c2cccs2)nc(-n2cccc2)n1	3.4% (inactive)
CS(=O)(=O)N(CC(=O)N1CCN(Cc2ccccc2)CC1)c1ccc2c(c1)OCCO2	-3.3% (inactive)
COC(=O)/C=C/C(=O)NCc1ccco1	-5.4% (inactive)
COc1cc(C)c(C(C)C)cc1S(=O)(=O)n1ccnc1	9.7% (inactive)
O=C(c1ccccc1)c1cc(-c2ccccn2)c(N2CCOCC2)s1	6.1% (inactive)
CCCCCCc1cc2cc(-c3nnc(-c4cccc(OC)c4)o3)c(=O)oc2cc1O	-30.3% (inactive)
N/C(=N\OC(=O)c1cc(-c2ccccc2)nc2ccccc12)c1ccncc1	-7.1% (inactive)

Structure (SMILES)	activation
N#Cc1ccsc1NC(=O)CN1CCCCC1	5.2% (inactive)
Cn1ncc2c(Nc3cccc4ccccc34)ncnc21	-5% (inactive)
CC(C)C(=O)Nc1ccc2c(c1)oc1ccccc12	-1.6% (inactive)
C=CCN(C(=O)Nc1ccc2oc(C)nc2c1)c1ccccc1	-7.1% (inactive)
Cc1noc(C)c1CSCC(=O)Nc1nc2ccc(Oc3ccccc3)cc2s1	1.8% (inactive)
Cc1nc(NC2=NC(C(=O)Nc3ccc(Cl)cc3)CC(=O)N2)nc2ccccc12 (stereo unspecified)	-2.8% (inactive)
CN(C)C(=O)c1cc(Br)ccc1Cl	-3.6% (inactive)
CC(Oc1ccc(-c2ccccc2)c(F)c1)c1ccn(S(=O)(=O)c2cccc3ccccc23)n1 (stereo unspecified)	-6.9% (inactive)
Cc1sc(NC(=O)C2C3CCC(O3)C2C(=O)O)c(C(=O)OC(C)C)c1-c1ccc(Cl)cc1 (stereo unspecified)	-4.2% (inactive)
CCOc1c(Br)cc(/C=C2\C(=O)N(CCC#N)N=C2C)cc1OC	-0.1% (inactive)
N#C/C(=C/c1ccc(Cl)cc1)NC(=O)c1ccccc1	-6.7% (inactive)
Cc1cc(Nc2ccccc2)n(CCC#N)n1	-4.9% (inactive)
NC(=O)C1(N2CCCCC2)CCN(C2CC(=O)N(Cc3ccc(N4CCCC4=O)cc3)C2=O)CC1 (stereo unspecified)	-5.5% (inactive)
N#Cc1ccccc1CN1C(=O)S/C(=C/c2cccn2-c2cccc(C(=O)O)c2)C1=O	-30.2% (inactive)
CCN(CC)CCNc1ccc(Cl)cc1[N+](=O)[O-]	14% (inactive)
O=C(/C=C/c1cccs1)c1cc(Cl)ccc1OC(=O)N1CCOCC1	2.4% (inactive)
CSCCC(NS(=O)(=O)c1ccc2c(c1)oc(=O)n2C)C(=O)NC1CCCc2ccccc21 (stereo unspecified)	-8.6% (inactive)
CN(C)c1ccc(NC(=S)N(CCc2ccccc2)C2CC(=O)N(c3c(Cl)cccc3Cl)C2=O)cc1 (stereo unspecified)	-8.5% (inactive)
CCN(CC)C(=O)CSc1nc2ccccc2o1	8.6% (inactive)
N#CCSc1nc2ccc(N3CCOCC3)cc2c(=O)n1CCc1ccccc1	3.3% (inactive)
COc1cccc(C(=O)Nc2ccc(NC(=O)c3ccco3)cn2)c1	6.7% (inactive)
CCC(C)NC(=O)c1cc(Cl)ccc1OC (stereo unspecified)	7% (inactive)
Cc1cc(C)c(S(=O)(=O)N2C=CC(C(F)(F)F)=NCC2)c(C)c1	16.2% (inactive)
CCc1ccc(C2C(C#N)=C(N)Oc3n[nH]c(CC(=O)OC)c32)cc1 (stereo unspecified)	5.3% (inactive)

From PubChem BioAssay AID697 (Columbia University Molecular Screening Center, 2007)
